According to PubChem BioAssay (EPA / NIEHS):
Active and inactive are the calls of the source. The calls were made as follows: active = hit-call score of the fitted dose curve at least 0.9, where 1 is the maximum; inactive = score below 0.9.

molecular target: Signal transducer and activator of transcription 3 (Homo sapiens) (UniProt P40763); assay: ATG_STAT3_CIS: Attagene CIS-FACTORIAL HepG2 Assay for human Signal Transducer and Activator of Transcription 3 (STAT3) (AID 2282963); conditions: HepG2, Attagene cis-factorial STAT3 reporter transcription; actives raise or lower the signal
Protocol: ATG_CIS is a cell-based, multiplexed-readout assay that uses HepG2, a human liver cell line, with measurements taken at 24 hours after chemical dosing in a 24-well plate.ATG_STAT3_CIS is one of 52 assay component(s) measured or calculated from the ATG_CIS assay. It is designed to make measurements of mRNA induction, a form of inducible reporter, as detected with fluorescence intensity signals by Reverse transcription polymerase chain reaction (RT-PCR) and Capillary electrophoresis technology.Data from the assay component ATG_STAT3_CIS was analyzed into 1 assay endpoint. This assay endpoint, ATG_STAT3_CIS, was analyzed with bidirectional fitting relative to DMSO as the negative control and baseline of activity. Using a type of inducible reporter, measures of mRNA for gain or loss-of-signal activity can be used to understand the reporter gene at the transcription factor-level as they relate to the gene STAT3. Furthermore, this assay endpoint can be referred to as a primary readout, because this assay has produced multiple assay endpoints where this one serves a reporter gene function. To generalize the intended target to other relatable targets, this assay endpoint is annotated to the dna binding intended target family, where the subfamily is stat protein.
Human liver HepG2 cells are transiently transfected with multiple reporter transcription units (MRTUs) in 6-well plates using FuGene 6 reagent (Roche; 3 ml FuGene/1 mg DNA). The MRTU constructs are regulated by a cis-regulating element (promoter). […] A major difference between the CIS and TRANS system is that in CIS activities of endogenous TFs are measured, whereas the TRANS assay evaluates changes in activities of exogenous, chimeric NR-Gal4 proteins. […] At the end of 24 hour incubation, total RNA was isolated using TriZol reagent (Invitrogen). The isolated RNA is then reverse-transcribed using oligo(dT) primer and Mo-MLV reverse transcriptase (Invitrogen) with DNAse I (Ambion) treatment for 30 min. The one-tenth of the produced cDNA was amplified by PCR using Taq DNA polymerase (Invitrogen) and two reporter sequence-specific primers. The PCR products were fluorescently labeled by primer extension with 6-arboxyfluorescein (6-FAM) 5'-labeled reporter sequence-specific primer (2 min at 95 C, 20 s at 68 C and 10 min at 72 C) and these products were digested with 5U of HpaI (New England Biolabs) for 2h at 37 C. The fragments were purified using Qiaquick PCR columns (Qiagen), analyzed on an ABI 3130xL genetic analyzer (Applied Biosystems) with peak positions identified by using a set of X-rhodamine (ROX)-labeled MapMarker1000 molecular weight standards (BioVentures). The raw capillary electrophoresis data was processed using Attagraph software (Attagene).

Sequence of Signal transducer and activator of transcription 3 (Homo sapiens) (P40763 whole entry, looked up): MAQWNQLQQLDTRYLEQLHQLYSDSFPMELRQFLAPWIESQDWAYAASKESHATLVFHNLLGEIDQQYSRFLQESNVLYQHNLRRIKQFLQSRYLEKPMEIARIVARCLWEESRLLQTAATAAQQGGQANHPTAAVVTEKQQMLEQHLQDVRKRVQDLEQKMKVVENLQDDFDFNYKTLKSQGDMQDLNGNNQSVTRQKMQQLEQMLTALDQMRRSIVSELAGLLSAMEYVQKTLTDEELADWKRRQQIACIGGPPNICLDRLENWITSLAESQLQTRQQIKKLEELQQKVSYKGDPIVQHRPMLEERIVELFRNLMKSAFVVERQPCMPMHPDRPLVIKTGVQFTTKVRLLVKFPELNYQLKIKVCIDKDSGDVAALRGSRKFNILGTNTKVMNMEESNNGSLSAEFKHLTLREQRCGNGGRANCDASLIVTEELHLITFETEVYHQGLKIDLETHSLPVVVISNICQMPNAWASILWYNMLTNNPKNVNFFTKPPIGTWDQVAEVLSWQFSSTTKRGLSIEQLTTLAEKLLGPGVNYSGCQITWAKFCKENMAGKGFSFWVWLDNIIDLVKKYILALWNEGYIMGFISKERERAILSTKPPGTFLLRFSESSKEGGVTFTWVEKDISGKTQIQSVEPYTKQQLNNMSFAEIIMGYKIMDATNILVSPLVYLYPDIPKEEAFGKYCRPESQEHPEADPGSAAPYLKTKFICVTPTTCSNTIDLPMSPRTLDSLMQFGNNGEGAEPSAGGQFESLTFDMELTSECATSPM

| SMILES | outcome |
| --- | --- |
| CCCCCCOC(=O)CCCCC(=O)OCCCCCC | inactive |
| CCC(C)c1ccccc1 (stereo not given) | inactive |
| CC1(C)CCC[C@]2(C)[C@H]3CC(=O)O[C@]3(C)CC[C@@H]12 | inactive |
| CC(C)C(=O)OCCOc1ccccc1 | inactive |
| CCC(=O)C1CC(C(C)C)CC=C1C (stereo not given) | inactive |
| CCNc1nc(NC(C)(C)C)nc(OC)n1 | inactive |
| Nc1cccc(N)n1 | inactive |
| CCCCOCCOCCOC(C)=O | inactive |
| C=CC(=O)O[C@H]1C[C@@H]2CC[C@@]1(C)C2(C)C | inactive |
| CN(C)Cc1cc(CN(C)C)c(O)c(CN(C)C)c1 | inactive |
| CCCCCCCCCCCC(=O)N(C)CC(=O)O | inactive |
| N#Cc1ccc(C(c2ccc(C#N)cc2)n2cncn2)cc1 | inactive |
| CN(C)c1ccc2nc3ccc(=[N+](C)C)cc-3sc2c1 | inactive |
| Cc1cc(=O)[nH]c(=O)[nH]1 | inactive |
| N#CC1(N)CCCCC1 | inactive |
| CC(C)(c1ccccc1)c1ccc(Nc2ccc(C(C)(C)c3ccccc3)cc2)cc1 | inactive |
| CC(C)CO | inactive |
| CCOB(OCC)OCC | inactive |
| COc1cc(C)ccc1O | inactive |
| C=C(C)C1CC=C(C)CC1 (stereo not given) | inactive |

| SMILES | outcome |
| --- | --- |
| [Cl][Sc]([Cl])[Cl] | inactive |
| C1CNCCN1 | inactive |
| C=C(C)[C@@H]1CC=C(C)CC1 | inactive |
| CCCCC1C(=O)N(c2ccccc2)N(c2ccccc2)C1=O | inactive |
| CCC1COC(=O)O1 (stereo not given) | inactive |
| CCC(C)C(=O)OC (stereo not given) | inactive |
| CCCCC1CCC(=O)O1 (stereo not given) | inactive |
| CC(C)(CO)COC(=O)C(C)(C)CO | inactive |
| COc1ccc(C(=O)/C(Br)=C\C(=O)O)cc1 | inactive |
| Cc1ccc([N+](=O)[O-])cc1N | inactive |
| CC(C)OC(=O)c1ccccc1 | inactive |
| CCOC(=O)OC(=O)OCC | inactive |
| COC(=O)C=Cc1ccccc1 | inactive |
| CC/C=C\CCOC(=O)c1ccccc1O | inactive |
| O=C(O)c1cc(O)c2ccccc2c1O | inactive |
| CC(=O)OC1CCCCC1 | inactive |
| CC(=O)/C=C/C1C(C)=CCCC1(C)C (stereo not given) | inactive |
| O=C(O)c1ccc2c(c1)C(=O)OC2=O | inactive |
| Oc1c(Cl)cc(Cl)c(Cl)c1Cl | inactive |
| CCCCCCCCCCCCCC(=O)OC(C)C | inactive |
